Measurements from PubChem BioAssay AID1159580 (chemical genetic matrix, 2015).
The campaign covered roughly 5,500 compounds. About 2,000 (36%) were called active. Not shown: some 18% with an inconclusive outcome. No stated cut-off is given here; in the data, active means normalized growth mostly below about 0.91 (no sharp cut-off); inconclusive means no clear call, values can overlap the other calls; inactive means mostly above about 0.92. This is one part of the list.

Test: chemical genetic growth profiling, strain panel (AID 1159580);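 further: tested at 20 µM; growth read once vehicle control cultures reached saturation at 30 °C; 1 = growth at the plate median or of vehicle wells; lower values mean less growth of the strain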
Settings: S. cerevisiae deletion strains, growth OD
[1] = locus YDL101C, strain DUN1, active compounds read low
[2] = locus YHR030C, strain SLT2, active compounds read low

Measured: normalized growth

FC(F)(F)c1ccnc(N2CCCN(C(=S)Nc3ccc(Cl)cc3Cl)CC2)n1
active: [2] 0.712 | locus YLR113W, strain HOG1, active compounds read low 0.689 | locus YPL256C, strain CLN2, active compounds read low 0.777
inactive: locus YAR019C, strain CDC15, active compounds read low 0.974 | locus YBL105C, strain PKC1, active compounds read low 0.977 | locus YBR135W, strain CKS1, active compounds read low 0.972 | locus YBR136W, strain MEC1, active compounds read low 0.973 | locus YBR160W, strain CDC28, active compounds read low 0.974 | locus YDL017W, strain CDC7, active compounds read low 0.966 | locus YDL028C, strain MPS1, active compounds read low 0.975 | [1] 0.975 | locus YDL108W, strain KIN28, active compounds read low 0.975 | locus YDL132W, strain cdc53, active compounds read low 0.977 | locus YDL214C, strain PRR2, active compounds read low 0.966 | locus YDR052C, strain DBF4, active compounds read low 0.972 | locus YDR054C, strain cdc34, active compounds read low 0.976 | locus YDR226W, strain ADK1, active compounds read low 0.982 | locus YDR477W, strain SNF1, active compounds read low 0.985 | locus YER123W, strain YCK3, active compounds read low 1 | locus YER133W, strain GLC7, active compounds read low 0.993 | locus YFL009W, strain cdc4, active compounds read low 0.98 | locus YFL029C, strain CAK1, active compounds read low 0.963 | locus YFR003C, strain YPI1, active compounds read low 0.972 | locus YFR019W, strain FAB1, active compounds read low 0.996 | locus YFR028C, strain CDC14, active compounds read low 0.979 | locus YGR040W, strain KSS1, active compounds read low 0.985 | locus YGR052W, strain FMP48, active compounds read low 1.04 | locus YGR092W, strain DBF2, active compounds read low 0.9 | locus YHR079C, strain IRE1, active compounds read low 0.848 | locus YHR082C, strain KSP1, active compounds read low 1.08 | locus YHR205W, strain SCH9, active compounds read low 0.946 | locus YIL147C, strain SLN1, active compounds read low 0.972 | locus YJL095W, strain BCK1, active compounds read low 0.942 | locus YJL128C, strain PBS2, active compounds read low 0.978 | locus YJL157C, strain FAR1, active compounds read low 0.981 | locus YJR016C, strain ILV3, active compounds read low 0.989 | locus YJR066W, strain TOR1 (second series), active compounds read low 0.953 | locus YJR066W, strain TOR1, active compounds read low 1.03 | locus YKL048C, strain ELM1, active compounds read low 0.961 | locus YKL067W, strain YNK1, active compounds read low 0.973 | locus YKL101W, strain HSL1, active compounds read low 0.958 | locus YKL193C, strain SDS22, active compounds read low 0.978 | locus YKL203C, strain TOR2, active compounds read low 1.02 | locus YLR133W, strain CKI1, active compounds read low 0.979 | locus YLR403W, strain SFP1, active compounds read low 0.982 | locus YML070W, strain DAK1, active compounds read low 0.972 | locus YMR001C, strain CDC5, active compounds read low 0.971 | locus YMR205C, strain PFK2 (second series), active compounds read low 0.968 | locus YMR277W, strain FCP1, active compounds read low 0.973 | locus YNL006W, strain LST8, active compounds read low 0.98 | locus YNL020C, strain ARK1, active compounds read low 0.966 | locus YNL161W, strain CBK1, active compounds read low 0.982 | locus YNL183C, strain NPR1, active compounds read low 1.01 | locus YNL207W, strain RIO2, active compounds read low 0.964 | locus YNL222W, strain SSU72, active compounds read low 0.978 | locus YNL307C, strain MCK1 (second series), active compounds read low 0.95 | locus YOL078W, strain AVO1, active compounds read low 0.986 | locus YOL136C, strain PFK27, active compounds read low 0.959 | locus YOR061W, strain CKA2, active compounds read low 0.961 | locus YOR119C, strain RIO1, active compounds read low 1.06 | locus YOR231W, strain MKK1, active compounds read low 0.873 | locus YOR329C, strain SCD5, active compounds read low 0.973 | locus YPL031C, strain PHO85, active compounds read low 0.975 | locus YPL153C, strain RAD53, active compounds read low 0.982 | locus YPL204W, strain HRR25, active compounds read low 0.966 | locus YPL209C, strain IPL1, active compounds read low 0.973 | locus YPR025C, strain CCL1, active compounds read low 0.976 | locus YPR106W, strain ISR1, active compounds read low 0.977 | locus YPR111W, strain DBF20, active compounds read low 0.96 | strain NNK1, active compounds read low 0.962 | strain TSCII, active compounds read low 0.978

CCCc1cnc(N2CCCN(C(=S)Nc3cccnc3)CC2)nc1
inactive: locus YAL013W, strain DEP1, active compounds read low 0.998 | locus YBR229C, strain ROT2, active compounds read low 0.997 | locus YCL061C, strain MRC1, active compounds read low 1.01 | [1] 1.06 | locus YDR150W, strain NUM1, active compounds read low 1.03 | locus YEL061C, strain CIN8, active compounds read low 0.959 | locus YGR078C, strain PAC10, active compounds read low 1.02 | [2] 1.05 | locus YHR087W, strain rtc3, active compounds read low 0.992 | locus YJR043C, strain POL32, active compounds read low 1.03 | locus YJR075W, strain HOC1, active compounds read low 1.03 | locus YLR039C, strain RIC1, active compounds read low 1 | locus YLR058C, strain SHM2 (second series), active compounds read low 0.996 | locus YLR085C, strain ARP6, active compounds read low 1.04 | locus YLR262C, strain YPT6, active compounds read low 1.01 | locus YML094W, strain GIM5, active compounds read low 1.02 | locus YMR219W, strain ESC1, active compounds read low 1.01 | locus YMR263W, strain SAP30, active compounds read low 1.03 | locus YNL153C, strain GIM3, active compounds read low 1.02 | locus YNL298W, strain CLA4 (second series), active compounds read low 0.999 | locus YNL322C, strain KRE1, active compounds read low 0.987 | locus YNR030W, strain Alg12, active compounds read low 1.01 | locus YPL055C, strain LGE1, active compounds read low 1.02 | locus YPL241C, strain CIN2, active compounds read low 1.02 | locus YPR135W, strain CTF4, active compounds read low 1.07
